The nature of assay [1]: qHTS of pediatric cancer cell lines to identify multiple opportunities for drug repurposing: Primary screen for SK-N-MC cells (AID 1347093). Also: potency is read from the fitted curve at half-maximal effect. In short, it runs like this: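 Metabolically active cells were quantified by ATP-dependent luminescence (CellTiter-Glo, 15 min at room temperature) following 48 h treatment. Cells had been plated at 500-1,000 per well and settled for 5 h beforehand.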
(In general: Quantitative high-throughput screening tests each substance at several concentrations.)

The nature of assay [2]: qHTS of pediatric cancer cell lines to identify multiple opportunities for drug repurposing: Primary screen for Saos-2 cells (AID 1347097). Also: nearly all actives have a fitted effect of over 40% in size. Also: potency is read from the fitted curve at half-maximal effect. Put shortly: (§1)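 Viability was measured as metabolically active cells after 48 hours of treatment, read by CellTiter-Glo luminescence. Compounds were tested at multiple final concentrations, giving concentration-response curves.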
Assay [3] in a line: qHTS of pediatric cancer cell lines to identify multiple opportunities for drug repurposing: Primary screen for SK-N-SH cells (AID 1347098). Also: nearly all actives have a fitted effect of over 65% in size. Also: potency is read from the fitted curve at half-maximal effect. Put shortly: (§2)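 Cells (500-1,000/well) rested 5 h, then received compounds for 48 h; metabolically active cells were measured by CellTiter-Glo luminescence. Final concentrations spanned up to 46 µM (MIPE, 11-point) or 0.59 nM-46 µM (NPC, 8-point) in primary screens, 11-point in follow-ups.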

A short description of assay [4]: qHTS of pediatric cancer cell lines to identify multiple opportunities for drug repurposing: Primary screen for BT-12 cells (AID 1347101). Also: nearly all actives have a fitted effect of over 25% in size. Also: potency is read from the fitted curve at half-maximal effect. In short, it runs like this: as §2
A short description of assay [5]: qHTS of pediatric cancer cell lines to identify multiple opportunities for drug repurposing: Primary screen for NB-EBc1 cells (AID 1347095). Also: potency is read from the fitted curve at half-maximal effect. Put shortly: as §1
Assay [6] in a line: qHTS of pediatric cancer cell lines to identify multiple opportunities for drug repurposing: Primary screen for LAN-5 cells (AID 1347100). Also: potency is read from the fitted curve at half-maximal effect. In short, it runs like this: as §2
Assay [7] in a line: qHTS of pediatric cancer cell lines to identify multiple opportunities for drug repurposing: Primary screen for BT-37 cells (AID 1347094). Also: series mostly up to about 57 µM. In short, it runs like this: as §1
Assay [8] is described as follows: qHTS of pediatric cancer cell lines to identify multiple opportunities for drug repurposing: Primary screen for U-2 OS cells (AID 1347096). Also: nearly all actives have a fitted effect of over 50% in size. In short, it runs like this:
as §2

Assay [9] is described as follows: qHTS of pediatric cancer cell lines to identify multiple opportunities for drug repurposing: Primary screen for NB1643 cells (AID 1347099). Also: nearly all actives have a fitted effect of over 50% in size. Also: potency is read from the fitted curve at half-maximal effect. Put shortly: as §1
Assay [10] is described as follows: qHTS of pediatric cancer cell lines to identify multiple opportunities for drug repurposing: Primary screen for Rh18 cells (AID 1347102). Also: nearly all actives have a fitted effect of over 65% in size. Also: potency is read from the fitted curve at half-maximal effect. Put shortly: as §2

Results filed as inconclusive are left out. The source made the active and inactive calls. Calls follow the shape of the dose curve; as a rule, active = well fitted curve in the direction sought with a large enough effect; inconclusive = small, poorly fitted or top-dose-only effect, or another doubt; inactive = no such curve, though single readings can be large; an effect the other way counts as inactive or inconclusive.

Regarding `O=C1NC2CCCCN2C12CCN(CCCN1c3ccccc3CCc3ccc(Cl)cc31)CC2` (stereo unspecified), the Potency in [1] was 16.8 µM (active); in assay [2], 23.7 µM (active); in assay [3], 27.3 µM (active); in [4], 15.5 µM (active).

Consider `O=C1NCCN1CCN1CCC(c2cn(-c3ccc(F)cc3)c3ccc(Cl)cc23)CC1`, for which the Potency in [1] is 6.68 µM (active); in [5], 21.1 µM (active); in [2], 21.1 µM (active); in [3], 21.7 µM (active); in assay [6], 8.41 µM (active); in assay [4], 8.71 µM (active).

In the case of `Nc1c[n+](N2CCOCC2)no1`, the Potency entry in assay [7], in assay [5], in assay [8], in [2], in [3] and in assay [9] was “inactive” each time. For the same molecule, the Potency result in [6] and in assay [4] was “inactive” in each case.

`Cc1cccc(C)c1NC(=O)c1cc(S(N)(=O)=O)c(Cl)cc1O`: the Potency result in [1], in assay [5], in assay [8], in [3], in assay [9] and in assay [6] was “inactive” each time. Besides, the Potency entry in [4] was “inactive”.

For the molecule `Cc1ncc([N+](=O)[O-])n1C`, the Potency entry in assay [7], in assay [5], in assay [8], in [2], in [3] and in assay [9] was “inactive” throughout. The Potency result in assay [6] and in assay [4] was “inactive” throughout.

Turning to `O=P(O)(O)OCC(O)CO` (stereo unspecified), the Potency result in [1], in assay [5], in assay [2], in assay [3], in assay [9] and in [6] was “inactive” throughout. Moreover, the Potency entry in assay [4] and in assay [10] was “inactive” throughout.

Consider `C[C@H](N)C(=O)N[C@@H](C)C(=O)NC1[C@H]2CN(c3nc4c(cc3F)c(=O)c(C(=O)O)cn4-c3ccc(F)cc3F)C[C@@H]12` (stereo partly specified), for which the Potency result in assay [1], in assay [5], in [8], in assay [2] and in [10] was “inactive” each time.

Take `CCCCCC(=O)O[C@]1(C(C)=O)CC[C@H]2[C@@H]3CCC4=CC(=O)CC[C@]4(C)[C@H]3CC[C@@]21C`: the Potency is 13.3 µM (active) in [1], 24.4 µM (active) in assay [3] and 26.6 µM (active) in [6].

As for `CCOC(=O)c1ccc(OCCN2C[C@H](O)[C@@H](O)[C@H](O)[C@H]2CO)cc1`, the Potency result in assay [1], in assay [5], in assay [8], in assay [3], in assay [9] and in [6] was “inactive” each time. Besides, the Potency result in assay [4] and in assay [10] was “inactive” in each case.

As for `O=C(Nc1ccc(Cl)cc1)Nc1ccc(Cl)c(Cl)c1`, the Potency in assay [1] was 18.8 µM (active); in [3], 12.2 µM (active).

In the case of `O=c1[nH]sc2cc(Cl)ccc12`, the Potency in [1] is 0.001 µM (active); in [5] it was 0.001 µM (active); in [3] it was 0.217 µM (active); in assay [9], 0.168 µM (active); in [6] it was 0.001 µM (active); in assay [10], 18.8 µM (active).

As for `CO/N=C(/C(=O)N[C@@H]1C(=O)N2C(C(=O)O)=C(Cn3nnc(C)n3)CS[C@H]12)c1csc(N)n1`, the Potency entry in assay [1], in assay [5], in assay [8], in assay [2], in assay [3] and in assay [9] was “inactive” throughout. Besides, in [10], the Potency entry is “inactive”.

In the case of `CC(=O)N1CCN(c2ccc(O)cc2)CC1`, the Potency result in assay [1], in assay [5], in [2], in [3], in assay [9] and in [6] was “inactive” in each case. Further, the Potency result in [4] is “inactive”.

Regarding `CN(C)CCOC1=Cc2ccccc2Sc2ccc(Cl)cc21`, the Potency entry in [1], in [5], in [8], in assay [9], in assay [6] and in assay [10] was “inactive” each time.

As for `O=C1CC[C@H](C(=O)N2CCCCC2)N1`, the Potency result in assay [1], in [5], in [2], in assay [3], in assay [9] and in assay [6] was “inactive” throughout. Also, in assay [10], the Potency entry is “inactive”.

As for `CCOC(=O)N1CCC(Nc2ccc(Cl)cc2N)CC1`, the Potency in assay [1] is 10.6 µM (active); in assay [5] it was 6.68 µM (active); in assay [3], 19.4 µM (active); in [6], 2.66 µM (active); in assay [4] it was 4.9 µM (active). Further, in [8], the Potency entry is “inactive”.

In the case of `CN(C)[C@@H]1C(=O)C(C(N)=O)=C(O)[C@@]2(O)C(=O)C3=C(O)c4c(O)cccc4C[C@H]3C[C@@H]12`, the Potency entry in assay [1], in assay [5], in [8], in [2] and in assay [3] was “inactive” throughout. For the same molecule, the Potency in assay [4] was 17.4 µM (active).

With `CC(=O)Nc1ccn(C2COC(COC(=O)c3ccccc3)O2)c(=O)n1` (stereo unspecified), the Potency in assay [1] was 0.75 µM (active); in assay [5], 2.37 µM (active). Further, the Potency result in assay [8], in [2] and in assay [10] was “inactive” each time.

For `O=C(O)c1ccccc1S`, the Potency entry in [1], in assay [5], in [8], in [2], in [3] and in [9] was “inactive” throughout. In addition, the Potency result in [6] and in assay [10] was “inactive” in each case.

As for `Nc1cccc2c(N)cccc12`, the Potency in [1] was 24.3 µM (active); in assay [2], 27.3 µM (active); in [3], 28 µM (active). For the same molecule, the Potency result in assay [8] and in assay [6] was “inactive” in each case.

Regarding `N=C(N)c1ccc(OCCCOc2ccc(C(=N)N)cc2)cc1`, the Potency entry in assay [1], in assay [8], in [2], in [9], in assay [6] and in assay [10] was “inactive” throughout. Moreover, the Potency in assay [4] was 2.19 µM (active).

For the molecule `CC[C@@H]([C@H](C)O)n1ncn(-c2ccc(N3CCN(c4ccc(OC[C@@H]5CO[C@@](Cn6cncn6)(c6ccc(F)cc6F)C5)cc4)CC3)cc2)c1=O`, the Potency in assay [1] is 11.9 µM (active); in assay [5] it was 21.1 µM (active). Also, the Potency result in assay [3] and in assay [10] was “inactive” throughout.

For `O=C(O)/C=C(\CC(=O)O)C(=O)O`, the Potency result in assay [1], in [8], in assay [2], in assay [3], in [9] and in assay [6] was “inactive” in each case. Moreover, the Potency entry in [4] and in [10] was “inactive” throughout.

With `COc1ccc(-n2nc(CCC(=O)N(C)O)cc2-c2ccc(Cl)cc2)cc1`, the Potency was 23.7 µM (active) in assay [1] and 21.1 µM (active) in assay [5]. Moreover, the Potency result in assay [8] and in assay [9] was “inactive” throughout.

For `N#C/C(=C1/SC[C@@H](c2ccc(Cl)cc2Cl)S1)n1ccnc1`, the Potency in assay [1] is 11.9 µM (active). Besides, the Potency result in [8] and in [10] was “inactive” in each case.

Take `CCC(C(=O)OCCN1CCOC(c2ccccc2)C1C)c1ccccc1` (stereo unspecified): the Potency result in [1], in [5], in assay [8], in [2], in assay [9] and in assay [6] was “inactive” throughout. Moreover, the Potency entry in [10] is “inactive”.

Take `CCCCC/C=C\C/C=C\CCCCCCCC(=O)NC(C)c1ccccc1` (stereo unspecified): the Potency in assay [1] is 18.8 µM (active). The Potency result in [5], in assay [8], in [9], in assay [6] and in [10] was “inactive” throughout.

The values above are taken from PubChem BioAssay (NCATS).
